# Results taken from article PMC5540273 (PLoS ONE, 2017).
# Tests used:
# Conditions in all cases: concentration: 1 μM, replicates: in singlicate; n = 1
# [1] = tested on: MAP4K2
# [2] = tested on: MAP4K3
# [3] = tested on: MAP4K4
# [4] = tested on: MAP4K5
# [5] = tested on: MAPKAPK2
# [6] = tested on: MAPKAPK5
# [7] = tested on: MARK1
# [8] = tested on: MARK2
# [9] = tested on: MARK3
# [10] = tested on: MARK4
# [11] = tested on: MAST1
# [12] = tested on: T1, MEK1
# T1 construct: gene MAP2K1
# [13] = tested on: T2, MEK2
# T2 construct: gene MAP2K2
# [14] = tested on: T3, MEK3
# T3 construct: gene MAP2K3
# [15] = tested on: T4, MEK4
# T4 construct: gene MAP2K4
# [16] = tested on: T5, MEK5
# T5 construct: gene MAP2K5
# [17] = tested on: T6, MEK6
# T6 construct: gene MAP2K6
# [18] = tested on: MELK
# [19] = tested on: MERTK
# [20] = tested on: MET
# 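Also: KINOMEscan kinase panel screen.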
compound,measurement,setting,value
CNc1nc(-c2ccc3c(N)n[nH]c3c2)cc(N2C[C@@H](C(=O)Nc3ccccc3)CC[C@H]2C)n1 [GSK2298859],%Inh,[1],0%
same,%Inh,[2],0%
same,%Inh,[3],6%
same,%Inh,[4],0%
same,%Inh,[5],0%
same,%Inh,[6],0%
same,%Inh,[7],0%
same,%Inh,[8],0%
same,%Inh,[9],0%
same,%Inh,[10],11%
same,%Inh,[11],0%
same,%Inh,[12],0%
same,%Inh,[13],0%
same,%Inh,[14],0%
same,%Inh,[15],7%
same,%Inh,[16],7%
same,%Inh,[17],0%
same,%Inh,[18],58%
same,%Inh,[19],35%
same,%Inh,[20],0%
Cc1cccc2c(-c3ccncn3)c(-c3ccc(F)cc3)nn12 [GW515532],%Inh,[1],0%
same,%Inh,[2],12%
same,%Inh,[3],7%
same,%Inh,[4],0%
same,%Inh,[5],8%
same,%Inh,[6],0%
same,%Inh,[7],0%
same,%Inh,[8],0%
same,%Inh,[9],5%
same,%Inh,[10],0%
same,%Inh,[11],7%
same,%Inh,[12],0%
same,%Inh,[13],0%
same,%Inh,[14],0%
same,%Inh,[15],19%
same,%Inh,[16],10%
same,%Inh,[17],0%
same,%Inh,[18],0%
same,%Inh,[19],15%
same,%Inh,[20],0%
CS(=O)(=O)CCNCc1nc(-c2ccc3ncnc(Nc4ccc(OCc5ccccc5)c(Cl)c4)c3c2)cs1.Cl [GW582764],%Inh,[1],0%
same,%Inh,[2],0%
same,%Inh,[3],10%
same,%Inh,[4],8%
same,%Inh,[5],21%
same,%Inh,[6],0%
same,%Inh,[7],0%
same,%Inh,[8],0%
same,%Inh,[9],0%
same,%Inh,[10],0%
same,%Inh,[11],43%
same,%Inh,[12],0%
same,%Inh,[13],0%
same,%Inh,[14],0%
same,%Inh,[15],16%
same,%Inh,[16],84%
same,%Inh,[17],0%
same,%Inh,[18],0%
same,%Inh,[19],9%
same,%Inh,[20],0%
Nc1cccc(-c2ccc3c(N)n[nH]c3c2)n1 [GSK2192730],%Inh,[1],59%
same,%Inh,[2],0%
same,%Inh,[3],0%
same,%Inh,[4],0%
same,%Inh,[5],0%
same,%Inh,[6],0%
same,%Inh,[7],0%
same,%Inh,[8],10%
same,%Inh,[9],0%
same,%Inh,[10],0%
same,%Inh,[11],0%
same,%Inh,[12],3%
same,%Inh,[13],22%
same,%Inh,[14],3%
same,%Inh,[15],1%
same,%Inh,[16],31%
same,%Inh,[17],18%
same,%Inh,[18],0%
same,%Inh,[19],0%
same,%Inh,[20],0%
Cc1c(Cn2c3ccccc3n3c(=O)cc(N4CCOCC4)nc23)cccc1C(F)(F)F [GSK2306394],%Inh,[1],2%
same,%Inh,[2],0%
same,%Inh,[3],11%
same,%Inh,[4],8%
same,%Inh,[5],0%
same,%Inh,[6],0%
same,%Inh,[7],0%
same,%Inh,[8],0%
same,%Inh,[9],0%
same,%Inh,[10],0%
same,%Inh,[11],0%
same,%Inh,[12],0%
same,%Inh,[13],0%
same,%Inh,[14],0%
same,%Inh,[15],17%
same,%Inh,[16],59%
same,%Inh,[17],0%
same,%Inh,[18],66%
same,%Inh,[19],33%
same,%Inh,[20],0%
COC(=O)c1cccc(NC(=O)NC2CCN(c3ccnc(Nc4ccc(OC)cc4)n3)C2)c1 (centres unmarked) [GSK1379746],%Inh,[1],0%
same,%Inh,[2],0%
same,%Inh,[3],0%
same,%Inh,[4],0%
same,%Inh,[5],14%
same,%Inh,[6],0%
same,%Inh,[7],0%
same,%Inh,[8],0%
same,%Inh,[9],4%
same,%Inh,[10],0%
same,%Inh,[11],13%
same,%Inh,[12],0%
same,%Inh,[13],0%
same,%Inh,[14],0%
same,%Inh,[15],34%
same,%Inh,[16],33%
same,%Inh,[17],0%
same,%Inh,[18],0%
same,%Inh,[19],22%
same,%Inh,[20],0%
COc1ccc(Nc2nccc(N3CCC(NC(=O)C(C)c4ccc(Cl)cc4)C3)n2)cc1 (centres unmarked) [GSK1379735],%Inh,[1],0%
same,%Inh,[2],11%
same,%Inh,[3],4%
same,%Inh,[4],0%
same,%Inh,[5],32%
same,%Inh,[6],0%
same,%Inh,[7],0%
same,%Inh,[8],0%
same,%Inh,[9],12%
same,%Inh,[10],0%
same,%Inh,[11],0%
same,%Inh,[12],0%
same,%Inh,[13],0%
same,%Inh,[14],0%
same,%Inh,[15],20%
same,%Inh,[16],13%
same,%Inh,[17],0%
same,%Inh,[18],7%
same,%Inh,[19],33%
same,%Inh,[20],0%
CC[C@@H]1CO[C@H](C(=O)Nc2ccccc2)CN1c1cc(-c2ccc3c(N)n[nH]c3c2)nc(NC)n1 [GSK2376236],%Inh,[1],0%
same,%Inh,[2],0%
same,%Inh,[3],0%
same,%Inh,[4],0%
same,%Inh,[5],0%
same,%Inh,[6],0%
same,%Inh,[7],0%
same,%Inh,[8],5%
same,%Inh,[9],0%
same,%Inh,[10],0%
same,%Inh,[11],0%
same,%Inh,[12],5%
same,%Inh,[13],13%
same,%Inh,[14],0%
same,%Inh,[15],0%
same,%Inh,[16],0%
same,%Inh,[17],0%
same,%Inh,[18],56%
same,%Inh,[19],3%
same,%Inh,[20],0%
O=c1cc(N2CCOCC2)nc2n(Cc3cccc(Cl)c3Cl)c3ccccc3n12 [GSK2299009],%Inh,[1],0%
same,%Inh,[2],0%
same,%Inh,[3],0%
same,%Inh,[4],0%
same,%Inh,[5],32%
same,%Inh,[6],0%
same,%Inh,[7],7%
same,%Inh,[8],0%
same,%Inh,[9],0%
same,%Inh,[10],23%
same,%Inh,[11],0%
same,%Inh,[12],0%
same,%Inh,[13],0%
same,%Inh,[14],0%
same,%Inh,[15],34%
same,%Inh,[16],75%
same,%Inh,[17],0%
same,%Inh,[18],89%
same,%Inh,[19],41%
same,%Inh,[20],0%
O=C(Nc1n[nH]c2nc(-c3cccs3)c(Br)cc12)C1CCCC1 [SB-743341],%Inh,[1],0%
same,%Inh,[2],0%
same,%Inh,[3],0%
same,%Inh,[4],0%
same,%Inh,[5],5%
same,%Inh,[6],17%
same,%Inh,[7],22%
same,%Inh,[8],8%
same,%Inh,[9],2%
same,%Inh,[10],19%
same,%Inh,[11],12%
same,%Inh,[12],15%
same,%Inh,[13],14%
same,%Inh,[14],18%
same,%Inh,[15],23%
same,%Inh,[16],31%
same,%Inh,[17],0%
same,%Inh,[18],0%
same,%Inh,[19],0%
same,%Inh,[20],0%
